# PubChem BioAssay (NCATS)
# Results filed as inconclusive are left out. Active and inactive are the calls of the source. Unless noted, calls come from the whole dose curve; as a rule, active = well fitted curve in the direction sought with a large enough effect; inconclusive = small, poorly fitted or top-dose-only effect, or another doubt; inactive = no such curve, though single readings can be large; an effect the other way counts as inactive or inconclusive.
# What was measured:
# [1] = Primary qHTS for inhibitors of SARS-S pseudo-typed particle cell entry (AID 1479145; calls by dose curve; note: % is set by controls: 0 for no effect and ±100 for the full control effect; nearly all actives have a fitted effect of over 45% in size)
# [2] = Primary qHTS for Huh7 cytotoxicity: counterscreen for inhibitors of MERS-S pseudotyped particle cell entry (AID 1479147; calls by dose curve); details: outcome: dose series up to 57.1 µM unless noted
# [3] = Primary qHTS for inhibitors of MERS-S pseudo-typed particle cell entry (AID 1479149; calls by dose curve; note: nearly all actives have a fitted effect of over 60% in size; for activity change, negative = inhibition: % is set by controls: 0 for no effect and ±100 for the full control effect)
# [4] = Primary qHTS for Vero E6 cytotoxicity: counterscreen for inhibitors of SARS-S pseudo-typed particle cell entry (AID 1479150; calls by dose curve); details: outcome: dose series up to 57.1 µM unless noted
# [5] = Primary qHTS to identify inhibitors of SARS-CoV-2 cell entry (AID 1645846; calls by dose curve; note: nearly all actives have a fitted effect of over 45% in size; note: potency is the fitted concentration of half-maximal effect); details: activity change, negative = inhibition: at 57.1 µM (top of the series) unless noted
# Summary of the method: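 Luminescence readout (Bright-Glo luciferase) 48 h after pseudoparticle addition. HEK293-ACE2 cells, 1500/well; compound pre-incubation 1 h; Normalized to spike PP and bald PP.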
# [6] = AP1 Signaling Pathway (AID 357; active = well fitted curve in either direction with a large enough effect, not every such curve was filed as active; note: % is set by controls: 0 for no effect and ±100 for the full control effect)
# Summary of the method: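 ME-180 cells with beta-lactamase reporter under AP-1 response element, stimulated with EC50 EGF; compounds tested in titration series, 5 h at 37 °C. CCF4 substrate added 2.5 h at room temperature; 460/530 nm emission ratio gave %activity and AC50.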
# [7] = NFAT Signaling Pathway (AID 444; active = well fitted curve in either direction with a large enough effect, not every such curve was filed as active;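 note: carbachol stimulus at about its EC50 of 1 µM final; % is set by controls: 0 for no effect and ±100 for the full control effect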); details: Jurkat NFAT-bla M1, carbachol, beta-lactamase ratio, 5 h
# Summary of the method: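 Jurkat cells with NFAT-driven β-lactamase reporter and co-expressed M1 receptor, stimulated with carbachol (final 1 uM, ~EC50), compound titration, 5 h at 37 °C. CCF4 loaded 1 h at RT; 460/530 nm ratio gave %activity and AC50.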
# [8] = Stat Signaling Pathway (AID 446; active = well fitted curve in either direction with a large enough effect, not every such curve was filed as active;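 note: ME-180 cervical cancer cells given 40 pM IL-6 alongside compound; SIE-controlled beta-lactamase reporter measured as 460/530 nm FRET emission ratio; % is set by controls: 0 for no effect and ±100 for the full control effect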)
# Summary of the method: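 IL-6/STAT signaling read in ME-180 cells via an SIE beta-lactamase reporter. Stimulus was 40 pM IL-6 (its AC50) for 5 hrs, so both activation and inhibition register.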
# [9] = target: Glucocorticoid receptor (Homo sapiens) (UniProt P04150); assay: GR-GFP Redistribution (AID 450;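 active = compounds whose dose series gives a full or clear partial fitted curve of increased nuclear translocation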; note: potency is the fitted concentration of half-maximal effect); details: U2OS GR-GFP nuclear translocation, laser cytometry, 2 h
# [10] = target: Cytochrome P450 3A4 (Homo sapiens) (UniProt P08684); assay: qHTS Assay for Inhibitors and Substrates of Cytochrome P450 3A4 (AID 884); note: nearly all actives have a fitted effect of over 50% in size; note: potency is the fitted concentration of half-maximal effect
# Summary of the method: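 20 nM human CYP3A4 with 25 uM Luciferin-PPXE (at KM) in 200 mM KPO4, preincubated 10 min with compound; NADPH regeneration started a 60 min RT reaction. Luciferin detected by luminescence, normalized to 57 uM ketoconazole as full inhibition.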
# [11] = system: Zika virus NS2B-NS3 protease; assay: Primary screen GU AMC qHTS for Zika virus inhibitors (AID 1347154);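 note: 0% = no-inhibitor control and -100% = no-enzyme control; nearly all actives have a fitted effect of over 70% in size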
# Summary of the method: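 Unlinked Zika NS2B hydrophilic domain–NS3 protease complex at 25 nM in 10 mM Tris-HCl pH 8.0, 0.01% Tween 20, with an AMC peptide substrate. Fluorescence change (340/450 nm) over 15 min at room temperature, normalized to controls, fitted to 4-parameter Hill.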
# [12] = Tertiary RLuc qRT-PCR qHTS assay for Zika virus inhibitors (AID 1347169); note: nearly all actives have a fitted effect of over 55% in size; note: potency is the fitted concentration of half-maximal effect
# Summary of the method: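 Vero cells (1,000 per well) plated overnight at 37 degrees C, treated with compound in DMSO, then infected with recombinant ZIKV-RLuc (Cambodian) at MOI 1-2 for 48-72 hrs. Live-cell Renilla luciferase substrate added; luminescence read after 1-1.5 hrs.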
# [13] = Primary qHTS for small molecule stabilizers of the endoplasmic reticulum resident proteome: Secreted ER Calcium Modulated Protein (SERCaMP) assay (AID 1508630); note: potency is the fitted concentration of half-maximal effect
# Summary of the method: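 GLuc-SERCaMP-expressing SH-SY5Y cells, pretreated 16 h with compound, are challenged with thapsigargin to empty ER calcium stores; after 4 h, coelenterazine is added directly to the medium and luminescence is imaged.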
# [14] = target: Phenylethanolamine N-methyltransferase (Homo sapiens) (UniProt P11086); assay: Confirmatory Screen for Target Class Profiling of Small Molecule Inhibitors of Methyltransferases (AID 1745852); details: MTase-Glo luminescence, SAH detection, recombinant enzyme; measured here: PNMT max response; stronger effect = lower value
# [15] = Confirmatory qHTS for VERO E6 Cytotoxicity Assay: Counterscreen for SARS-CoV-2 CPE Assay (AID 1508605; calls by dose curve; note: nearly all actives have a fitted effect of over 60% in size; note: potency is the fitted concentration of half-maximal effect)
# [16] = Confirmatory qHTS for activators (rescue) of SARS-CoV-2 Cytopathic Effect (CPE) (AID 1508606; calls by dose curve; note: potency is the fitted concentration of half-maximal effect; nearly all actives have a fitted effect of over 70% in size)
# [17] = qHTS to identify inhibitors of the type 1 interferon - major histocompatibility complex class I in skeletal muscle: primary screen against the NCATS Mechanism Interrogation Plate v5.0 (MIPE) Libary (AID 1347411); note: nearly all actives have a fitted effect of over 65% in size; note: potency is the fitted concentration of half-maximal effect;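 for activity change, negative = inhibition: plate controls were vehicle for no effect and reference inhibitor for full effect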
# Summary of the method: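 Luminescence from HiBiT-tagged endogenous HLA-B*08:01 served as the MHC class I read-out. CRISPR-engineered C25cl48 human myoblasts received 4.0 ng/ml IFN-beta plus compound for 24 hrs, with an 11-point, 1:3 series topping at 46 uM final.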
# [18] = qHTS assay to identify inhibitors of the type 1 interferon - major histocompatibility complex class I in skeletal muscle: Counter screen cell viability and HiBit confirmation (AID 1347412); details: iHSKM muscle cells + IFN-b, HiBiT or CellTiter-Glo, 24 h; Potency: HiBiT; Viability, at 45.9 µM (top of the series); note: nearly all actives have a fitted effect of over 60% in size; note: potency is the fitted concentration of half-maximal effect
# Summary of the method: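 HLA-B*08:01–HiBiT knock-in immortalized human myoblasts (C25cl48) stimulated with 4.0 ng/ml human IFN-beta and dosed with compound in a 12-point 1:3 titration (top final 46 uM). After 24 hrs at 37 C, HiBiT lytic luminescence or CellTiter Glo ATP read out.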
# NIH3T3 = assay: qHTS assay to identify novel small-molecules to repurpose for Merkel cell carcinoma treatment (AID 1296009); details: MCC and control cell lines, CellTiter-Glo viability, 72 h; at 44.8 µM (top of the series) unless noted; note: nearly all actives have a fitted effect of over 60% in size
# Summary of the method: (§1)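 Cells were treated for 72 hr at 37 degree celsius with compounds in 8- or 11-point dose response. Viability was read by CellTiter-Glo luminescence, normalized to no-cell (cytotoxicity) and DMSO controls.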
# HEK293T = assay: as above; details: MCC and control cell lines, CellTiter-Glo viability, 72 h; at 44.8 µM (top of the series) unless noted
# Summary of the method: as §1
# Sequence of Cytochrome P450 3A4 (Homo sapiens) (P08684 whole entry, looked up): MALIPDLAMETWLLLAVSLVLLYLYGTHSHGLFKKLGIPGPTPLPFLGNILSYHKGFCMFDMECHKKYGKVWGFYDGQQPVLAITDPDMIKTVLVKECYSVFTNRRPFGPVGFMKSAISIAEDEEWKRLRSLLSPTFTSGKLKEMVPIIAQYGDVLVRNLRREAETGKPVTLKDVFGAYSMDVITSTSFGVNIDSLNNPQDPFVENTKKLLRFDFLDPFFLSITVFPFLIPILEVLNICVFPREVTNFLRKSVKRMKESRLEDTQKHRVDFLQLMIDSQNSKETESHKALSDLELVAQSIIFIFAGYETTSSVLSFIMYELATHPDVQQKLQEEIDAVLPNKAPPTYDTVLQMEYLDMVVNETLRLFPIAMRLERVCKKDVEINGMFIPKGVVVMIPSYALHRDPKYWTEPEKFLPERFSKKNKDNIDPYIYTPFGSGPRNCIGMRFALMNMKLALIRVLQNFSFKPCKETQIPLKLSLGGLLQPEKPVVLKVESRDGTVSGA
# Sequence of Phenylethanolamine N-methyltransferase (Homo sapiens) (P11086 whole entry, looked up): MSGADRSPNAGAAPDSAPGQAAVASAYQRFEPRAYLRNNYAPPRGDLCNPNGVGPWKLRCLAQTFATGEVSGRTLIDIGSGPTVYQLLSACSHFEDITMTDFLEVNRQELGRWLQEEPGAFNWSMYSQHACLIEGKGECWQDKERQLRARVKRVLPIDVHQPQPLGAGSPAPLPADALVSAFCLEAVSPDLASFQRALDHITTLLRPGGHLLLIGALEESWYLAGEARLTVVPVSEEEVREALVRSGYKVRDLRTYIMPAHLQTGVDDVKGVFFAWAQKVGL
# Sequence of Glucocorticoid receptor (Homo sapiens) (P04150 whole entry, looked up): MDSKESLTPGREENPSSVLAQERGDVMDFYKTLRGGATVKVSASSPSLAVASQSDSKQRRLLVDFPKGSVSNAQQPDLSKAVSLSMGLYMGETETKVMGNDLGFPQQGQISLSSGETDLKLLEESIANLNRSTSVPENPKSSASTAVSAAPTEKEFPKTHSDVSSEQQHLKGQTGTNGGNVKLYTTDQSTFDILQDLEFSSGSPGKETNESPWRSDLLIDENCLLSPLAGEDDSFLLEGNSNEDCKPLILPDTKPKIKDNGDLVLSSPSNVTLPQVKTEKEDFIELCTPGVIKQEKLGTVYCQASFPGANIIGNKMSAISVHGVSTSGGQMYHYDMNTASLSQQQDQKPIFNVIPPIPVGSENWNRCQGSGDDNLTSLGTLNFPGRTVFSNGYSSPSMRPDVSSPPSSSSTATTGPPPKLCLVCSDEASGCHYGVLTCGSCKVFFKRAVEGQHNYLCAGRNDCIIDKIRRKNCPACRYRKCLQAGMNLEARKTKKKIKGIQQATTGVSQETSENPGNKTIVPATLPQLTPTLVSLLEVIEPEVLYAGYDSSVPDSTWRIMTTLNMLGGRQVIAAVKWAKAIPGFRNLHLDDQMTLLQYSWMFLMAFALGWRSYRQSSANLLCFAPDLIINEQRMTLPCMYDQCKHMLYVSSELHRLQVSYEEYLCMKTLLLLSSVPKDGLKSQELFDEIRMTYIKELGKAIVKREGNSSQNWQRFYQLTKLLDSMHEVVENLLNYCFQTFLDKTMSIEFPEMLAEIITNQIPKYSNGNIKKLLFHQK
smiles,measurement,setting,value
CC(=O)O[C@H]1CC[C@H]2[C@@H]3CC[C@H]4CC(=O)C=C(C)[C@]4(C)[C@H]3CC[C@]12C,Potency,[1],inactive
same,outcome,[2],inactive
same,Potency,[3],inactive
same,outcome,[4],inactive
CC(=O)N1N=C(c2ccc(N)cc2)c2cc3c(cc2C[C@H]1C)OCO3,"activity change, negative = inhibition",[5],-4.19%
C=CCN1CCC2(C)c3cc(O)ccc3C[C@H]1[C@H]2C,outcome,[6],inactive
same,"activity change, negative = inhibition",[7]; at 38 µM (top of the series),-29.1% (inactive)
same,outcome,[8],inactive
same,Potency,[9],> 46 µM (inactive)
same,Potency,[10],inactive
same,Potency,[11],inactive
same,Potency,[12],inactive
same,Potency,[13],inactive
COc1cc(N2CCN(C)CC2)ccc1N,activity,[14],-33.9%
Oc1ccc2c3c1O[C@H]1c4[nH]c5c(N=C=S)cccc5c4C[C@@]4(O)[C@@H](C2)N(CC2CC2)CC[C@]314,Potency,[15],inactive
same,Potency,[16],10 µM (active)
COc1ccc(CN(C(=O)[C@@H](N)Cc2c(C)cc(C(N)=O)cc2C)[C@@H](C)c2ncc(-c3ccccc3)[nH]2)cc1C(=O)O,Potency,[1],inactive
same,outcome,[2],inactive
same,Potency,[3],inactive
same,outcome,[4],inactive
same,"activity change, negative = inhibition",[5],-25.7%
CN1CCc2cc3c(cc2C1C1OC(=O)c2c1ccc1c2OCO1)OCO3 (stereo not given),Potency,[10],1.26 µM (active)
same,Potency,[11],inactive
same,Potency,[13],inactive
C=C1[C@@H](C)[C@H]2[C@H](Cc3ccccc3)NC(=O)[C@]23[C@H](OC(C)=O)/C=C/[C@](C)(O)C(=O)[C@@H](C)C/C=C/[C@H]3[C@@H]1O,Potency,[11],inactive
CC1CCCC(=O)CCC/C=C/c2cc(O)cc(O)c2C(=O)O1 (stereo not given),Potency,[10],2 µM (active)
CC(=O)OC[C@]12C[C@H](OC(=O)CC(C)C)C(C)=C[C@H]1O[C@@H]1[C@H](O)[C@@H](O)[C@@]2(C)[C@]12CO2,Potency,[15],0.113 µM (active)
CN(C)c1cc2c(cc1Sc1nc3c(N)nccc3n1CCNCC(C)(C)C)OCO2,Potency,[16],2.24 µM (active)
same,activity,[14],-0.0762%
CC1=CC(=O)[C@@H](O)[C@]2(C)C3[C@@H](O)[C@@H]4OC(=O)[C@@H]([C@H]4C)[C@]3(C)C(=O)C[C@@H]12 (stereo not given in full),Potency,[15],2.24 µM (active)
C=C(CO)C(=O)O[C@H]1CC(=C)[C@@H]2C[C@H](O)C(=C)[C@@H]2[C@H]2OC(=O)C(=C)[C@@H]21,activity,[14],-8.66%
CN[C@@H]1C[C@H]2O[C@@](C)([C@@H]1OC)n1c3ccccc3c3c4c(c5c6ccccc6n2c5c31)C(=O)NC4,Potency,[17],0.829 µM (active)
same,Potency,[18],0.198 µM (active)
CN1C[C@@H]2CN(c3ccc(-c4ccccc4)nn3)C[C@@H]2C1,outcome,NIH3T3,inactive
Cc1sc2c(c1C)C(c1ccc(Cl)cc1)=NC(CC(=O)Nc1ccc(O)cc1)c1nnc(C)n1-2 (stereo not given),"activity change, negative = inhibition",[5],-87.5%
Cc1ccccc1CN1CCC(N2CCC(n3c(=O)[nH]c4ccccc43)CC2)CC1,outcome,NIH3T3,inactive
C[C@@H]1CN(Cc2ccc(F)cc2)CCN1C(=O)COc1ccc(Cl)cc1NC(N)=O,Potency,[17],inactive
COC1C(O)C(C)OC(OC2C(CO)O[C@@H](O[C@@H]3CC4CCC5C(CC[C@]6(C)[C@@H](C7=CC(=O)OC7)CC[C@]56O)[C@@]4(C)[C@H](OC(C)=O)C3)C(O)C2O)C1O (stereo not given in full),outcome,NIH3T3,inactive [at 17.4 µM]
Cc1sc2c(c1C)C(c1ccc(Cl)cc1)=N[C@@H](CC(N)=O)c1nnc(C)n1-2,"activity change, negative = inhibition",[5],-6.24%
same,Potency,[18],inactive
CCC1NC(=O)C2C(Cl)C(Cl)CN2C(=O)C(CC)NC(=O)CC(c2ccccc2)NC(=O)C(CO)NC1=O (stereo not given),outcome,NIH3T3,inactive [at 17.4 µM]
CN(C)[C@@H]1C(=O)C(C(N)=O)=C(O)[C@@]2(O)C(=O)C3=C(O)c4c(O)ccc(Cl)c4[C@@](C)(O)C3C[C@@H]12 (stereo not given in full),outcome,[6],inactive
same,"activity change, negative = inhibition",[7]; at 17.2 µM (top of the series),0.867% (inactive)
same,outcome,[8],inactive
same,Potency,[9],> 20.6 µM (inactive)
same,outcome,NIH3T3,inactive
CNc1ccc2oc(C[C@H]3O[C@@]4(CC[C@H]3C)O[C@H](C(C)C(=O)c3ccc[nH]3)[C@H](C)C[C@H]4C)nc2c1C(=O)O (stereo not given in full),Potency,[12],0.658 µM (active)
CCC1C2CC3C4N(C)c5ccccc5C45CC(C2C5O)N3C1O (stereo not given),outcome,HEK293T,inactive
C[C@H]1O[C@@H](O[C@H]2CC[C@]3(CO)C4CC[C@]5(C)[C@@H](C6=CC(=O)OC6)CC[C@]5(O)[C@@H]4CC[C@H]3C2)[C@H](O)[C@H](O)[C@@H]1O[C@@H]1O[C@H](CO)[C@@H](O)[C@H](O)[C@H]1O (stereo not given in full),activity,[14],-1.28%
N#Cc1cn([C@@H]2O[C@H](CO)[C@H](O)[C@@H]2O)c2ncnc(N)c12,activity,[14],-99.9%
C[C@H]1CCC/C=C/C2C[C@H](O)C[C@H]2[C@H](O)/C=C/C(=O)O1 (stereo not given in full),Potency,[11],inactive
same,Potency,[17],0.147 µM (active)
same,Potency,[13],0.316 µM (active)
same,Potency,[5],1 µM (active)
same,Potency,[18],0.14 µM (active)
CCCCN1[C@@H]2CC[C@H]1CC(OC(c1ccc(F)cc1)c1ccc(F)cc1)C2 (stereo not given in full),Potency,[16],5.01 µM (active)
same,activity,[14],3.98%
Nc1ncnc2c1ncn2[C@@H]1O[C@@H]2COP(O)(=S)O[C@H]2[C@H]1O (stereo not given in full),outcome,HEK293T,inactive [at 9.27 µM]
C=C(C)[C@@H]1[C@H]2OC(=O)[C@H]1[C@]1(O)C[C@H]3O[C@]34C(=O)O[C@H]2[C@]14C,outcome,HEK293T,inactive
same,outcome,NIH3T3,inactive
C[C@@]1(CO)[C@H](O)CC[C@@]2(C)[C@H]1CC[C@H]1C[C@@H]3C[C@@]12CC[C@]3(O)CO,outcome,[6],inactive
same,"activity change, negative = inhibition",[7]; at 17.2 µM (top of the series),10.1% (inactive)
same,outcome,[8],inactive
same,Potency,[9],> 20.6 µM (inactive)
same,Potency,[11],inactive
